Shown are actives, neighbours in structure and some others; about 0.51% of the full set was active somewhere.
E coli growth-1: counter-screen for AddAB inhibitors: E. coli growth inhibition | E. coli V3065 growth, OD600 absorbance, 18 h | inhibition, % at 11.9 µM | 0.27% of 330,000 active;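 active means inhibition above the campaign's mean inhibition across all tested compounds plus 3 SD, cut at about 9.9% in these data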;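 further: uninfected addAB+ strain grown without phage in ampicillin broth; 0% = DMSO wells and 100% = ciprofloxacin 0.95 µg/ml wells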
E coli growth-2: inhibitors of Escherichia coli growth | 0.21% of 330,000 active | AID 1053175 | OD600 absorbance (test concentration not listed) | OD600, 23 h; stronger effect = lower value;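 active means OD600 absorbance below the run mean of sample wells minus 3.6 SD, in any replicate, cut at about 0.56 in these data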
Tat transport: blocks Tat-dependent protein export in E. coli. E. coli MC4100 TorA-mCherry Tat export, fluorescence. inhibition, % at 10 µM. AID 488895. 0.036% of 340,000 active;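 active means mean replicate inhibition at least 50% and at least half of replicates individually reaching 50%; inconclusive means only one of the two criteria met; inactive means neither criterion met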;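 further: exported cargo escapes ClpAP degradation while cytoplasmic cargo is degraded and loses fluorescence; 0% = median of neutral control wells and 100% = median of NaSCN control wells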
AddAB inh: less growth of phage-infected E. coli with AddAB. E. coli expressing H. pylori AddAB, absorbance growth. inhibition, % at 11.9 µM. AID 435030. 0.29% of 330,000 active; in the data active means inhibition above about 12%;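 further: 0% = vehicle wells of infected cells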
phage Ecoli inh: E. coli growth loss with phage present | growth absorbance | inhibition, % at 11.9 µM | AID 651602 | 0.26% of 360,000 active; in the data active means inhibition above about 11%
RecBCD conf: growth loss of phage-infected V66 E. coli, RecBCD confirmation screen | shares compounds with phage Ecoli inh | E. coli V66 + T4 2- phage, growth OD | inhibition, % at 11.9 µM | 45% of 890 active | AID 651982;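 active means mean inhibition over triplicates exceeding the hit threshold derived in the original primary screen, cut at about 11% in these data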
Ecoli viability: inhibits E. coli viability, flagging RecBCD hits as nonselective; shares compounds with phage Ecoli inh; absorbance (OD) growth; inhibition, % at 11.9 µM; 29% of 890 active; AID 651983; in the data active means inhibition above about 20%;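 further: E. coli strain V66 grown with compound alone and no phage infection; 0% = bacteria with DMSO vehicle only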
AddAB phage OD: growth loss of phage-infected AddAB E. coli, RecBCD counter-screen | shares compounds with phage Ecoli inh | E. coli expressing H. pylori AddAB + T4 phage, OD growth; gene 2 mutant T4, recBCD-deleted host | inhibition, % at 11.9 µM | 45% of 890 active;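 active means mean inhibition above the solvent-only control wells' mean plus 3 SD, cut at about 22% in these data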;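 further: higher means less bacterial growth from phage killing when AddAB is blocked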
The depositor's hits bear a star; ? = inconclusive; · = no result given.

SMILES	E coli growth-1	E coli growth-2	Tat transport	AddAB inh	phage Ecoli inh	RecBCD conf	Ecoli viability	AddAB phage OD
Oc1ccc(-c2nc3ccccc3nc2-c2ccccc2)cc1	0	0.7	-1	0	33*	-1	-1	-1
COc1ccc(-[n+]2c(C)cc(/C=C3\Sc4ccccc4N3C)cc2C)cc1	26*	0.35*	67*	27*	22*	20*	17	48*
Nc1nc(N)c2cc(S(=O)(=O)c3ccc4ccccc4c3)ccc2n1	·	·	·	·	28*	101*	99*	101*
COc1ccc(S(=O)(=O)NN=Cc2ccc3c(c2)OCO3)c(OC)c1	·	0.71	·	·	·	·	·	·
COc1ccc(CNc2ncnc3c2[nH]c2ccccc23)cc1	8	·	·	8	8	·	·	·
Nc1nc(=O)n(C2CC(O)C(CO)O2)cc1F (centres undefined)	·	·	?	·	87*	78*	77*	90*
COc1ccc(OC)c(C(=O)Cn2nnc(-c3ccc(N4CCOCC4)cc3)n2)c1	0	0.75	-5	0	12*	-1	-2	3
Oc1ccc(Cc2ccccc2)c2cccnc12	·	0.64	·	·	15*	6	11	17
COC(=O)c1ccc(NC(=O)Nc2ccc([N+](=O)[O-])cc2)cc1	9	0.42*	13	10	14*	9	11	4
CN1CCN(C(=O)N(c2ccccc2)c2ccccc2)CC1	0	0.7	7	1	98*	-3	-2	-1
O=Nc1nc2ncccn2c1-c1ccccc1	·	·	4	·	15*	8	16	95*
O=S(=O)(c1ccc(Cl)nc1)N1CCc2ccccc21	1	0.64	0	-2	95*	-1	0	-2
Nc1nc(N)c2c(ccc3c2ccn3Cc2cccc([N+](=O)[O-])c2)n1	·	·	·	·	100*	103*	103*	103*
O=C(NN=Cc1c(F)c(F)c(F)c(F)c1F)c1ccc(-c2ccccc2)cc1	·	0.69	·	·	·	·	·	·
C=CCc1cccc(/C=N/NC(=O)CCCNc2ccc(C)cc2)c1O	2	·	8	0	12*	1	3	5
S=C(NCC1CC1)NN=Cc1ccccc1Cl	·	0.65	·	·	·	·	·	·
CC(C)(C)c1nnc(NN=Cc2ccccc2O)n(N)c1=O	·	0.62	·	·	·	·	·	·
NC(=NOC(=O)Nc1ccccc1)c1ncc([N+](=O)[O-])s1	·	0.65	·	·	·	·	·	·
CCn1cc(C(=O)OCC(=O)c2cc(C)n(-c3cccc(C(F)(F)F)c3)c2C)c(=O)c2ccc(C)nc21	-2	0.72	16	2	6	·	·	·
COc1ccc(/C=N/NC(=O)c2ccncc2)cc1OC	1	·	-3	3	0	·	·	·
CCCOc1ccc(C=NNC(=S)Nc2ccccc2[N+](=O)[O-])c(O)c1	·	0.7	·	·	·	·	·	·
O=C1/C(=C/c2cccnc2)Oc2cc(OS(=O)(=O)c3ccccc3)ccc21	-2	0.75	?	2	·	·	·	·
Cc1cccc(Nc2nnc(SCc3cn4ccsc4n3)s2)c1	0	0.64	-7	5	17*	9	11	16
COc1cccc2cc(C(=O)Nc3ccccc3C)c(=NO)oc12	·	0.69	·	·	·	·	·	·
CC(C)C1C=C(C(=O)O)OC(OCc2ccc(CO)cc2)C1 (centres undefined)	·	0.7	·	·	·	·	·	·
SMILES	E coli growth-1	E coli growth-2	Tat transport	AddAB inh	phage Ecoli inh	RecBCD conf	Ecoli viability	AddAB phage OD
O=C(NCCc1cn2ccccc2n1)c1cc(COc2c(F)cccc2F)on1	7	0.55	-18	10	12*	2	5	6
COc1ccccc1N1CCN(Cc2cc(Br)c(O)c3ncccc23)CC1	12*	0.8	-4	10	12*	4	7	-3
CC(C)(C)C1C=C(C(=O)NCc2ccccc2)OC(OCc2ccc(CO)cc2)C1 (centres undefined)	·	0.67	·	·	·	·	·	·
Cc1ccc(-c2nc3ccc(Cl)cc3c(=O)n2O)cc1	7	0.66	-6	4	11*	5	7	10
CC=CC=CC(=O)N1CC2(CC(c3cccc(NC(=O)CC(c4ccccc4)c4ccccc4)c3)=NO2)CC1C(N)=O (centres undefined)	·	0.67	·	·	·	·	·	·
CCCCCCN1Cc2ccccc2C1	-1	0.75	2	3	5	·	·	·
COc1cccc(-c2cnc(C(O)c3cc(Cl)cc(Cl)c3)[nH]2)c1 (centres undefined)	·	·	·	·	12*	11*	14	19
O=C1C=CC(n2cc(F)c(=O)[nH]c2=O)O1 (centres undefined)	·	·	·	·	24*	32*	22*	46*

Screening results deposited in PubChem by several laboratories.
